High-throughput results deposited in PubChem BioAssay by Buhrlage Lab, Dana-Farber Cancer Institute and Novartis Institutes for BioMedical Research (Cambridge, Mass).
USP17 inh: blocks human USP17 ubiquitin-rhodamine cleavage; A8MUK1; purified USP17, Ub-rhodamine cleavage fluorescence, 3 h; inhibition, % at 50 µM; 47,000 compounds, 6.5% hits; AID 1645855
USP8 block: inhibitors of human USP8 deubiquitinase; AID 1645853; inhibition, % at 20 µM; P40818; 47,000 compounds, 4.2% hits; purified USP8, Ub-rhodamine cleavage fluorescence, 30 min
UCHL1 block: blocks human UCHL1 ubiquitin-rhodamine cleavage; 47,000 compounds, 0.2% hits; inhibition, % at 20 µM; P09936; purified UCHL1, Ub-rhodamine cleavage fluorescence
USP30 inh: blocks human USP30 ubiquitin-rhodamine cleavage | Q70CQ3 | purified USP30, Ub-rhodamine cleavage fluorescence | inhibition, % at 25 µM | 47,000 compounds, 5.3% hits
USP10 block: blocks human USP10 ubiquitin-rhodamine cleavage. Q14694. purified USP10, Ub-rhodamine fluorescence, 60 min. 47,000 compounds, 1.1% hits. inhibition, % at 20 µM
USP7 block: blocks human USP7 ubiquitin-rhodamine cleavage. purified USP7, Ub-rhodamine cleavage fluorescence. inhibition, % at 20 µM. 47,000 compounds, 0.3% hits. AID 1645854
An asterisk follows results filed as active; . = no result shown. Most compounds without a hit are left out; they make up all but 13% or so of the library. Cut-off read from the data, not from the text of the source: active = inhibition above about 30%; inactive = the rest.

SMILES	USP17 inh	USP8 block	UCHL1 block	USP30 inh	USP10 block	USP7 block
Cn1c(CCC(=O)NCc2cc(F)cc(F)c2)nc2ccccc2c1=O	0.0	14.8	0.0	-15.0	-1.2	-25.5
Cc1ccccc1NC(=O)Cn1c(N2CCOCC2)nc2cc(C)n(C)c2c1=O	36.4*	4.8	-0.7	62.3*	-6.2	-1.9
Cc1ccc(-n2c(-c3ccccc3)cn3c4c(=O)[nH]c(=O)n(C)c4nc23)cc1C	78.1*	0.1	-1.2	-43.6	4.0	2.9
CC1CCN(S(=O)(=O)c2ccc(-c3noc(CCC(=O)NC4CCCC4)n3)cc2)CC1	.	-32.8	-3.7	-12.3	-3.0	2.3
O=C1NC2(CCN(C(=O)CSc3ccncc3)CC2)Nc2ccccc21	11.7	19.9	-0.2	4.6	-2.5	-0.4
COc1ccc(NC(=O)c2ccc3ccnc(N4CCN(c5ccc(OC)cc5)CC4)c3c2)cc1	47.3*	15.2	7.6	-15.7	23.8	10.1
CCOc1ccccc1NC(=O)Cn1c(=O)n(CCCC(=O)N2CCc3ccccc3C2)c(=O)c2ccccc21	14.8	7.1	-0.5	44.8*	19.4	4.7
NC(=O)C[C@@H](NC(=O)[C@H](Cc1ccccc1)NC(=O)[C@H](Cc1ccccc1)n1c(=O)[nH]c2ccccc2c1=O)C(=O)O	4.4	-65.9	1.6	13.1	-1.8	1.9
COc1cc(Cl)ccc1C(=O)Nc1cccc(-n2cnnn2)c1C	82.3*	9.0	3.4	46.7*	12.6	8.0
CCc1cc(C(=O)c2ccc(OC)cc2)c(NC(=O)CCC(=O)O)s1	28.9	1.2	2.0	30.6*	5.8	4.2
Cc1ccc(-c2nn3c(NCC4CCCO4)cc(C)nc3c2C)cc1 (configuration not stated)	-10.3	-9.0	1.5	-10.1	0.2	-3.0
COc1ccc2nc(-c3ccc(NC(=O)c4cccc(OC)c4OC)cc3)cn2n1	80.5*	3.7	1.0	-28.1	10.0	8.0
CSc1ncccc1C(=O)Nc1ccnn1Cc1ccccc1	-11.9	-11.3	0.4	-8.3	1.3	2.8
Cc1noc([C@@H]2C[C@H](NC(=O)Nc3cccc(C#N)c3)CN2C)n1	-5.0	-15.1	-0.5	5.9	1.5	0.6
CCc1nc(N2CCCC2=O)sc1C(=O)Nc1cccc(C)c1	.	1.2	-1.2	-6.4	0.0	-2.0
CCc1ccc(NC(=O)Cn2cccc(S(=O)(=O)N3CCCC3)c2=O)cc1	-22.5	-36.6	-19.7	-301.5	-12.2	-3.1
CC(C)(C)C(=O)CSc1nnc(-c2ccccn2)s1	8.0	8.5	7.7	24.7	5.3	7.9
CNC(=O)[C@@]12CCC3(CCN(C(=O)Cc4ccc(OC)cc4)CC3)[C@@H]1CN(C(C)=O)C2	7.8	-2.9	0.4	25.0	1.6	4.8
CC(C)N1CC=CCC(C2CCNCC2)C1=O (configuration not stated)	-45.8	-12.5	-4.2	-46.7	-5.4	-1.6
Cc1cccc(-c2nnc(SCC(=O)N3CCN(c4ccccc4)CC3)o2)c1	-32.3	5.1	-2.6	13.6	1.7	2.3
CC(C)NS(=O)(=O)c1ccc(OCC(=O)N2CCC(Cc3ccccc3)CC2)cc1	5.7	6.9	3.0	32.3*	5.1	3.5
CN1CCCc2cc(C(CNC(=O)COc3ccc(F)cc3)N3CCCCC3)ccc21 (configuration not stated)	-23.8	-7.7	-7.2	-83.6	-4.3	-9.0
CCCCc1nc2sc3c(NCCCO)ncnc3c2c2c1COC(C)(C)C2	46.4*	-2.9	-1.4	-0.1	-0.3	-4.1
Cc1c(C(=O)N=CN(C)C)sc(C#N)c1-c1ccccc1	17.8	1.3	1.4	32.0*	-2.2	-3.5
Cc1nc2sc3c(NCC(C)C)ncnc3c2c2c1COC(C)(C)C2	42.7*	-5.0	2.6	17.8	-4.6	0.7
SMILES	USP17 inh	USP8 block	UCHL1 block	USP30 inh	USP10 block	USP7 block
CCOc1ccc(-c2cnc(NCc3cccc(C)c3)n2C)cc1	-4.2	53.2*	-5.2	-58.7	-4.2	-9.7
CCn1c(SCC(=O)N2c3ccccc3CC2C)nnc1-c1ccc2c(c1)OCCO2 (configuration not stated)	21.3	-3.2	0.9	72.6*	0.3	-3.1
Cc1cccc(-n2ncc3c(N(CCO)CCO)ncnc32)c1	23.7	27.7	2.6	33.6*	0.1	9.9
Cc1ccnc(NC(=O)c2ccn(COc3ccccc3Cl)n2)c1	17.9	-33.7	1.7	32.3*	3.1	3.3
CCOc1ccc(-n2ccnc(SCC(=O)Nc3ccccc3Cl)c2=O)cc1	30.0*	52.8*	-2.4	-37.3	-1.4	20.6
COc1ccc(-c2cc(C(=O)NCC(=O)O)no2)cc1	-0.1	-0.8	-1.9	-95.7	-0.8	-1.9
O=C(Cn1cc(-c2ccccc2)oc1=O)NCc1ccc(Cl)cc1	40.5*	30.6*	0.9	34.6*	-1.6	-1.3
O=C(CN(CC(=O)NCc1ccccc1Cl)c1nc2ccccc2s1)NCc1ccccc1Cl	14.9	69.2*	2.4	18.7	36.4*	12.1
Cc1ccc(CN2CC[C@@H]3[C@H]2C(=O)NC[C@H](CCC(=O)N2CCOCC2)N3C)cc1	-36.7	12.1	2.9	-13.0	-1.0	1.7
CCOC(=O)N1CCN(S(=O)(=O)c2ccc(C(=O)Nc3ccc(Br)cc3)cc2)CC1	87.8*	4.5	4.6	27.8	10.6	11.4
Cc1cc(OCC(=O)Nc2ccccc2F)nc(N2CCCC(C)C2)n1 (configuration not stated)	18.3	14.6	6.7	46.8*	5.9	-2.0
O=C(CCC(=O)N1CCN(C(=O)c2cnn3ccccc23)CC1)c1ccccc1	0.7	-6.7	-1.0	-26.5	-3.0	-4.1
CCCn1c(=O)c2cc(C(=O)Nc3ccccc3)nn2c2ccccc21	30.6*	-14.9	0.9	0.0	3.2	2.3
O=S1(=O)N=C2N=CN(Cc3nc(-c4ccco4)no3)N2c2ccccc21	28.8	-57.1	3.5	-21.6	-2.1	-0.1
NC(=O)c1nc(-c2ccccn2)nc2c1[nH]c(=O)n2-c1ccc2c(c1)OCO2	42.7*	-153.8	2.7	42.8*	-4.5	5.7
COc1ccc(OC)c(C(=O)CSc2nc3nc(C)c(Br)cc3[nH]2)c1	49.8*	-9.0	1.7	-20.4	-3.3	2.1
Cc1ccc(CN2CC[C@H]3C[C@H](C(=O)Nc4cccnc4)O[C@@H]3C2)s1	-23.6	-222.5	4.2	2.0	-0.2	6.2
COc1ccc(-c2noc(C(=O)NC3CC(C)(C)NC(C)(C)C3)n2)cc1OC	4.7	4.4	0.0	9.6	0.6	4.3
N#C/C(=C\c1ccc(C(F)(F)F)cc1)c1c[nH]c2ccccc12	32.3*	4.3	3.1	-24.7	-3.5	7.5
